Experimental data from PubChem BioAssay (EPA / NIEHS).
Results filed as inconclusive are left out. The source made the active and inactive calls. Rule for the calls, unless noted: active = hit-call score of the fitted dose curve at least 0.9, where 1 is the maximum; inactive = score below 0.9.

Key:
[1] = read-out: E-selectin (Homo sapiens) (UniProt P16581); assay: BSK_3C_Eselectin: BioMAP Diversity Plus: 3C Assay for Eselectin Biomarker Activity (AID 2283015); conditions: primary human endothelial cells (HUVEC); actives raise or lower the signal
Outline: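 ELISA read-out of E-selectin on endothelial monolayers after 24 h chemical treatment. Human umbilical vein primary cells served as the system, with DMSO defining baseline activity for bidirectional fitting.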

[2] = read-out: Interleukin-1 alpha (IL1a), IL1A (gene 3552); assay: BSK_BE3C_IL1a: BioMAP Diversity Plus: BE3C Assay for Interleukin-1 alpha (IL1a) Biomarker Activity (AID 2283016); conditions: primary human bronchial epithelial cells; actives raise or lower the signal
Outline: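 Human primary bronchial epithelial cells, 24 h chemical exposure; IL-1a quantified by ELISA, fitted bidirectionally against DMSO. Cytotoxicity assessed in parallel by SRB total-protein staining at the time of measurement.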

[3] = read-out: Monocyte Chemoattractant Protein-1 (MCP1), CCL2 (gene 6347); assay: BSK_4H_MCP1: BioMAP Diversity Plus: 4H Assay for Monocyte Chemoattractant Protein-1 (MCP1) Biomarker Activity (AID 2283018); conditions: primary human endothelial cells (HUVEC); actives raise or lower the signal
Outline: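 Human umbilical vein endothelial cells (4H system) exposed to chemicals for 24 h in 96-well format. MCP-1 measured by ELISA; bidirectional fitting against DMSO, with SRB total-protein staining in parallel cultures for cytotoxicity.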

[4] = read-out: Human Leukocyte Antigen - DR isotype (HLADR), HLA-DRA (gene 3122); assay: BSK_3C_HLADR: BioMAP Diversity Plus: 3C Assay for Human Leukocyte Antigen - DR isotype (HLADR) Biomarker Activity (AID 2283019); conditions: primary human endothelial cells (HUVEC); actives raise or lower the signal
Outline: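 ELISA readout of surface HLA-DR on human umbilical vein endothelium, taken 24 h after chemical treatment. Gain- and loss-of-signal were both fitted relative to DMSO.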

[5] = read-out: Interleukin-8 (IL8), CXCL8 (gene 3576); assay: BSK_3C_IL8: BioMAP Diversity Plus: 3C Assay for Interleukin-8 (IL8) Biomarker Activity (AID 2283020); conditions: primary human endothelial cells (HUVEC); actives raise or lower the signal
Outline: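 Primary human umbilical vein endothelial cells were dosed for 24 h. IL-8 was quantified by ELISA and fitted bidirectionally against DMSO. Cytotoxicity was assessed in parallel cultures by SRB staining at 560 nm.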

[6] = read-out: Monokine induced gamma interferon (MIG), CXCL9 (gene 4283); assay: BSK_3C_MIG: BioMAP Diversity Plus: 3C Assay for Monokine induced gamma interferon (MIG) Biomarker Activity (AID 2283021); conditions: primary human endothelial cells (HUVEC); actives raise or lower the signal;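 for AC50: MIG protein level measured by immunoassay in the treated endothelial cultures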
Outline: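 HUVEC primary endothelial cultures dosed with chemical; MIG quantified by ELISA at 24 h. Data fitted bidirectionally against DMSO control, with parallel SRB total-protein staining for cytotoxicity.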

[7] = target: human Vitamin D Receptor (VDR), VDR (gene 7421) (UniProt P11473); assay: ATG_VDR_TRANS: Attagene TRANS-FACTORIAL HepG2 Assay for human Vitamin D Receptor (VDR) (AID 2283022; active = hit-call score of the fitted dose curve at least 0.9, where 1 is the maximum)
Sequence of human Vitamin D Receptor (VDR), VDR (gene 7421) (P11473 whole entry, looked up, the tested form may be a part): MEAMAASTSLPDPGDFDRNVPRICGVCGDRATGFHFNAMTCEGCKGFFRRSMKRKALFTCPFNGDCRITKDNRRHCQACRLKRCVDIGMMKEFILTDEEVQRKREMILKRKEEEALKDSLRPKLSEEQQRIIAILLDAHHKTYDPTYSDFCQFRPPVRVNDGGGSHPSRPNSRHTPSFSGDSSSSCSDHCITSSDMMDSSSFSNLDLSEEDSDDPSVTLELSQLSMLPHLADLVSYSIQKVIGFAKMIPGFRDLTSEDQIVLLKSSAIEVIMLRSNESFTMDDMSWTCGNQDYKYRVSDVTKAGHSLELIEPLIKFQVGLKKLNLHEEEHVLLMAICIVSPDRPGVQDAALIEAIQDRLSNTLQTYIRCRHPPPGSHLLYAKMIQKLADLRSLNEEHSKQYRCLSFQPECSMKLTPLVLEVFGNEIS
Outline: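 Steps: transfect HepG2 with GAL4-UAS-driven reporter constructs; dose compounds 24 h; isolate RNA, reverse-transcribe, PCR-amplify with 6-FAM-labelled primer extension and HpaI digestion; quantify fragments by capillary electrophoresis relative to DMSO.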

[8] = BSK_3C_SRB: Viability Assessment in the BioMAP Diversity Plus: 3C Assay (AID 2283023); conditions: primary human endothelial cells (HUVEC);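 note: cells read 24 h after compound dosing; fitted both ways against DMSO so a hit may be signal rise or drop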
Outline: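 Absorbance at 560 nm of sulforhodamine B-stained (0.1%) total protein served as a cytotoxicity readout in human umbilical vein endothelial cells, 24 h after chemical treatment. Signal was fitted bidirectionally relative to DMSO.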

[9] = read-out: Matrix Metallopeptidase 1 (MMP1), MMP1 (gene 4312); assay: BSK_BE3C_MMP1: BioMAP Diversity Plus: BE3C Assay for Matrix Metallopeptidase 1 (MMP1) Biomarker Activity (AID 2283024); conditions: primary human bronchial epithelial cells; actives raise or lower the signal
Outline: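 Human primary bronchial epithelial cells (BE3C system) dosed for 24 h; MMP-1 quantified by ELISA. Bidirectional fit against DMSO; cytotoxicity tracked in parallel cultures by SRB total-protein staining.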

Measured: AC50

Sequence of E-selectin (Homo sapiens) (P16581 whole entry, looked up): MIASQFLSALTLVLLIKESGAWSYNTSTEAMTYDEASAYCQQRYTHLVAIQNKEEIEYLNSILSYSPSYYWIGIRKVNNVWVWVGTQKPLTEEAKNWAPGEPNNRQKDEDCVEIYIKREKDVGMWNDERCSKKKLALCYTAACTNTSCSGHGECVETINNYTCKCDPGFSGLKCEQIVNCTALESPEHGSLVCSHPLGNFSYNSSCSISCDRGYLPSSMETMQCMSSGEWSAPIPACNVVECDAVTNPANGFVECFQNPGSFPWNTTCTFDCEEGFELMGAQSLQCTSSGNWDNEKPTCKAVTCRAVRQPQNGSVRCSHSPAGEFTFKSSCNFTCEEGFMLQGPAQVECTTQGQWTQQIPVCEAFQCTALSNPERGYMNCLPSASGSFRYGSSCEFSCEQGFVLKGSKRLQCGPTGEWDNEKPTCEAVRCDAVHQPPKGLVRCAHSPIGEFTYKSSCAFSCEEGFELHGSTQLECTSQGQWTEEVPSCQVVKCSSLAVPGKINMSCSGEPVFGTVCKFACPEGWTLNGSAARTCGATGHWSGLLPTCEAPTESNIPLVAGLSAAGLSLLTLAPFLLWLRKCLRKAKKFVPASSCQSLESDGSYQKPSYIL

Cc1ccccc1OP(=O)(Oc1ccccc1C)Oc1ccccc1C
active: [1] 5.43 µM | [2] 10.7 µM | [3] 6.27 µM | [4] 6.21 µM | [5] 5.37 µM | [8] 6.89 µM | [9] 5.4 µM
inactive: [6] | [7]

O=C(N[C@H]1CN2CCC1CC2)c1ccc2c(c1)OCCO2
inactive: all assays above

CCOC(=O)C(SP(=S)(OC)OC)c1ccccc1 (configuration not stated)
active: [3] 3.97 µM | [4] 31.8 µM | [8] 32.6 µM
inactive: all other assays above

Nc1c(Oc2ccccc2)cc(O)c2c1C(=O)c1ccccc1C2=O
active: [9] 5.87 µM
inactive: all other assays above

C[C@]12CC[C@@H](O)C[C@@H]1CC[C@@H]1[C@@H]2CC[C@]2(C)C(=O)CC[C@@H]12
not listed: [7]
inactive: all other assays above

c1ccc2sc(SNC3CCCCC3)nc2c1
active: [4] 29.3 µM
not listed: [7]
inactive: all other assays above

O=C1C=CC(=O)c2ccccc21
active: [1] 4.15 µM | [2] 3.75 µM | [3] 1.45 µM | [4] 2.14 µM | [5] 5.23 µM | [6] 6.7 µM | [8] 4.92 µM | [9] 5.57 µM
inactive: [7]

CCOC(=O)CC(=O)CCl
active: [1] 20 µM | [2] 20 µM | [4] 28.1 µM | [5] 3.97 µM
inactive: all other assays above

Nc1ccc(N)cc1
inactive: all assays above

OCCCCO
not listed: [7]
inactive: all other assays above

OC(Cc1ccccc1Cl)(Cn1[nH]cnc1=S)C1(Cl)CC1 (configuration not stated)
active: [1] 20 µM | [2] 33.2 µM | [3] 21.4 µM | [4] 30.1 µM | [8] 32 µM
inactive: [5] | [6] | [7] | [9]

Cc1ccc(OP(=O)(Oc2ccc(C)cc2C)Oc2ccc(C)cc2C)c(C)c1
active: [2] 4.77 µM | [3] 4.53 µM | [4] 20 µM | [8] 12 µM
not listed: [7]
inactive: all other assays above

OCCN(CCO)CCO
not listed: [7]
inactive: all other assays above

CCOP(=S)(OCC)OP(=S)(OCC)OCC
active: [1] 32.1 µM | [3] 33.5 µM | [4] 30.4 µM | [8] 26.6 µM
inactive: [2] | [5] | [6] | [9]

Cc1cc(Cl)ccc1OC(C)C(=O)O (configuration not stated)
not listed: [7]
inactive: all other assays above

Oc1cccc(-c2ccccc2)c1
active: [1] 32 µM | [3] 20 µM | [4] 32.9 µM | [8] 20 µM
not listed: [7]
inactive: all other assays above

CCOP(=S)(OCC)SCS(=O)(=O)C(C)(C)C
inactive: all assays above

Oc1cc(Cl)c(Cl)cc1Cl
inactive: [2] | [6] | [9]
active: [1] 35.4 µM | [3] 20 µM | [4] 16.8 µM | [5] 31.7 µM | [8] 28.7 µM

CC(C)(C)c1ccccc1O
inactive: all assays above

COCC(=O)N(c1c(C)cccc1C)[C@H](C)C(=O)OC
not listed: [7]
inactive: all other assays above

N#Cc1ccccc1Cl
inactive: [7]

CCN(CC)C(=O)C(Cl)=C(C)OP(=O)(OC)OC
not listed: [7]
inactive: all other assays above

O=[N+]([O-])c1cccc2ccccc12
not listed: [7]
inactive: all other assays above
